Source: PubChem
Compounds with a hit are over-represented: about 0.92% of the library has one in this group of screens.
AGP1 TOR yeast: modulators of AGP1-GFP expression in yeast TOR pathway, primary screen, cell-based, multiplex flow cytometry, S. cerevisiae, MLPCN library; 3 h; GFP as percent of DMSO wells; GFP response vs DMSO, % at 10 µM; 0.02% of 320,000 active; AID 2066, 2009;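 active = GFP response relative to DMSO above a set limit, near screen average plus 3 SD, cut at about 150% in these data; inconclusive = fewer than 70 cells counted for the yeast strain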;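 note: median GFP channel fluorescence of the gated AGP1 strain per well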
MEP2 TOR yeast: modulators of MEP2-GFP levels in yeast, primary screen, S. cerevisiae, multiplex flow cytometry, MLPCN library | S. cerevisiae MEP2-GFP strain, 3 h; 100% = DMSO control level | GFP response vs DMSO, % at 10 µM | 0.51% of 330,000 active;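 active = GFP response versus DMSO above a set limit, roughly screen mean plus 3 SD, cut at about 180% in these data; inconclusive = fewer than 70 cells counted for a yeast strain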;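 note: median GFP fluorescence of the barcode-gated MEP2-GFP cells per well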
RPL19A TOR yeast: RPL19A-GFP expression modulators in yeast, primary screen, cell-based, S. cerevisiae, multiplex flow cytometry, MLPCN. AID 2025, 2009. percent response vs DMSO, % at 10 µM. 0.3% of 330,000 active. S. cerevisiae RPL19A-GFP strain, 3 h; hits give low values;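 active = percent response vs DMSO below 50%; inconclusive = fewer than 70 events counted for the yeast strain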;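 note: median channel GFP fluorescence of the barcoded RPL19A-GFP strain; ratio of sample median GFP to plate DMSO average so 100% = DMSO; lower means less RPL19A-GFP as with rapamycin TOR inhibition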
LAP4-GFP MLPCN: modulators of LAP4-GFP expression in yeast, primary screen, S. cerevisiae, multiplex flow cytometry, MLPCN library. 3 h; median GFP as percent of DMSO wells. GFP response vs DMSO, % at 10 µM. 0.34% of 320,000 active. AID 2023, 2009;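 active = GFP response vs DMSO above a set limit, about the screen mean plus 3 SD, cut at about 150% in these data; inconclusive = under 70 cell events counted for the yeast strain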
CIT2-GFP yeast: modulators of CIT2-GFP expression in yeast, primary screen, S. cerevisiae, GFP fusion, multiplex flow cytometry, MLPCN library; 0.065% of 320,000 active; S. cerevisiae CIT2-GFP strain, 3 h; 100 means same as DMSO wells; GFP response vs DMSO, % at 10 µM; AID 2029, 2009;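 active = GFP response relative to DMSO above a set limit, near the screen mean plus 3 SD, cut at about 150% in these data; inconclusive = Fewer than 70 cells measured for a yeast strain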;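 note: ratio of well median GFP fluorescence to mean of DMSO wells on the plate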
Numbers without * were called inactive; ? = inconclusive; . = no result given; + = active, no number; [ ] = another dose, or the depositor's remark.

SMILES	AGP1 TOR yeast	MEP2 TOR yeast	RPL19A TOR yeast	LAP4-GFP MLPCN	CIT2-GFP yeast
O=C1c2ccccc2-c2onc3ccc(Oc4ccccc4)c1c23	90.0	166.4	83.2	234.2*	125.5
O=C(CSc1nnc(COc2ccccc2)o1)N1CCCCC1	11.4	146.9	96.8	79.2	?
COC(=O)c1c(C)noc1-c1snnc1C	109.7	104.4	96.6	109.0	98.0
Nc1cccc2nc3ccccc3cc12	?	?	13.6*[may fluoresce violet]	?	?
CCCC(=O)N(Cc1cc(=O)[nH]c2ccccc12)c1ccccc1C	102.4	115.4	106.1	113.1	97.5
COc1ccccc1NC(=S)N1CCC(NC(=O)c2ccco2)CC1	?	?	23.9*[may fluoresce violet]	136.6	?
Cc1ccc(N2C3=C(C(=O)CC(C)(C)C3)C(c3cn(C)nc3C)C3=C2CC(C)(C)CC3=O)cc1	112.6	179.6*	104.2	148.7	153.0*
NC(=O)CSc1oc(-c2ccco2)nc1S(=O)(=O)c1ccccc1	101.6	92.9	107.6	96.5	100.9
Nc1[nH]nc2nc3ccccc3cc12	96.1	100.4	94.5	101.3	92.9
CC(C)CN=Cc1c(O)c([N+](=O)[O-])cc2oc3c(c12)CCCC3	124.5	133.7	106.6	172.5*	119.2
COc1ccc(NC(=O)C2CCN(C(=O)c3ccco3)CC2)c(OC)c1	?	688.7*[may fluoresce violet]	42.2*[may fluoresce violet]	112.2	?
COc1ccc(C(=O)C(C)OC(=O)COc2ccccc2)cc1 (configuration not stated)	97.3	103.5	96.0	100.0	94.4
Cc1ccc(-c2noc(CCCC(=O)N3CCOCC3)n2)cc1	21.1	287.1*[may fluoresce violet]	19.8*[may fluoresce violet]	103.0	?
CC1NC(=O)N(C)C2NC(=O)N(C)C(c3ccccc3)C12 (configuration not stated)	?	362.9*[may fluoresce violet]	46.5*[may fluoresce violet]	90.8	?
Cn1cnnc1SCC(=O)Nc1nc(-c2ccc(F)cc2)cs1	121.6	253.9*	115.6	199.4*	217.5*
CC(C)n1c(=S)[nH]c2c1c(=O)[nH]c(=O)n2C	34.3	266.9*	.	90.5	115.9
Cn1nc(-c2ccccc2)c2nc3ccccc3nc21	.	?	?	?	91.9
S=C(NCc1ccco1)Nc1ccc(Oc2ccccc2)cc1	113.4	101.3	105.3	121.1	93.7
Cc1ccc(C(=O)OCC(=O)Nc2ccccc2Sc2ccccc2)cc1C	101.9	175.9*	101.6	121.0	103.9
CC1(C)CNC(=O)CC(C)(C)N1	12.6	186.4*[may fluoresce violet]	91.4	89.2	?
Cc1ccc(S(=O)(=O)NCc2ccccn2)cc1C	99.4	105.0	102.0	108.0	100.7
Cc1ccc(C)c(NC(=O)COC(=O)CCCN=C2NS(=O)(=O)c3ccccc32)c1	96.8	89.6	96.9	93.7	92.5
CCS(=O)(=O)N1CCN(S(=O)(=O)c2ccc3c(c2)OCCO3)CC1	?	?	40.4*[may fluoresce violet]	114.5	?
COc1cccc(-c2nn3c(-c4ccco4)nnc3s2)c1	?	?	17.3*[may fluoresce violet]	?	?
Oc1ccccc1OCc1nc2ccccc2s1	?	179.1*[may fluoresce violet]	57.5	111.4	?
SMILES	AGP1 TOR yeast	MEP2 TOR yeast	RPL19A TOR yeast	LAP4-GFP MLPCN	CIT2-GFP yeast
CCN(CC)CCn1c(NS(=O)(=O)c2ccc(C)cc2)nc2ccccc21	101.3	97.1	95.5	99.5	98.9
CC(=O)c1cc2c(cc1NC(=O)CSc1nc3ccccc3o1)OCO2	.	292.4*[may fluoresce violet]	41.0*[may fluoresce violet]	93.2	?
NC(=O)C1CCN(C(=O)CCc2nc3sc4c(c3c(=O)[nH]2)CCCC4)CC1	94.2	93.1	88.8	96.2	90.4
Cc1cccn2c(=O)c3cc(C#N)c(=NC(=O)c4ccccc4)n(Cc4ccco4)c3nc12	22.4	256.8*[may fluoresce violet]	43.7*[may fluoresce violet]	95.8	?
COc1ccc(NC(=S)NCc2ccc(F)cc2)cc1	86.0	82.8	88.8	72.8	84.7
Cc1cc(C)c(S(=O)(=O)c2cccc(C)c2C)c(=O)[nH]1	15.8	387.1*[may fluoresce violet]	53.9	73.7	?
Oc1c(C(Nc2cccc(C(F)(F)F)c2)c2cccnc2)ccc2cccnc12 (configuration not stated)	101.6	100.9	106.4	95.8	102.0
O=C(NC(=S)NCCN1CCOCC1)c1cccc(Cl)c1	?	217.8*[may fluoresce violet]	24.4*[may fluoresce violet]	109.2	?
Cc1ccc(-n2c(C)cc(/C=N/NC(=O)Cn3c4ccccc4c(=O)c4ccccc43)c2C)cc1	20.1	244.4*[may fluoresce violet]	36.8*[may fluoresce violet]	78.1	?
Cc1nc2ccccc2c2oc(C(=O)NC3CC3)cc12	102.4	96.8	97.7	100.3	109.6
CC1=CC(c2ccccc2)n2nc(N3C(=O)CCC3=O)nc2N1 (configuration not stated)	109.8	110.3	98.4	99.4	104.3
CCNC(=S)Nc1ccc(S(=O)(=O)Nc2cc(C)nc(C)n2)cc1	19.7	127.1	76.7	88.7	?
CCN1C(=O)/C(=C\N2CCN(C)CC2)SC1=S	?	332.5*[may fluoresce violet]	41.9*[may fluoresce violet]	86.5	?
O=C(CSc1cccc[n+]1[O-])CSc1cccc[n+]1[O-]	98.7	102.9	93.9	159.1*	78.1
Cc1ccc(S(=O)(=O)NC(C(=O)N2CCOCCOCCOCC2)C(C)C)cc1 (configuration not stated)	?	?	14.2*[may fluoresce violet]	?	?
O=C(CCNS(=O)(=O)c1ccc(Br)cc1)NCCc1ccc(Cl)cc1	102.9	89.7	97.9	93.9	100.0
Cc1ccc(SCC(=O)OCC(=O)NCCc2ccccc2)cc1C	105.6	103.7	100.5	98.9	104.8
Cn1cnc([N+](=O)[O-])c1S(=O)(=O)c1cccc(Cl)c1	122.7	177.1*	96.1	109.8	106.0
COc1ccc(CC(=O)Oc2ccccc2C)cc1	87.2	191.0*	95.6	96.2	89.2
O=C(O)CN1C(=O)/C(=C\c2cccc(OC(=O)c3ccco3)c2)SC1=S	95.4	102.9	100.1	101.9	90.7
CCC(C)(C)NC(=O)C(c1ccncc1)N(Cc1cccs1)C(=O)Cn1nnc2ccccc21 (configuration not stated)	?	253.2*[may fluoresce violet]	31.4*[may fluoresce violet]	73.5	?
